D2 ag-1: activates the human D2 dopamine receptor; activation, % at 2 µM; P14416; HEK293 T-REx D2 cells, calcium flux agonist mode; hit rate 0.53% among 340,000;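 active = activation over 3 SD above normal in the single-dose calcium agonist read, cut at about 30% in these data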; note: 0% is about no effect
Target sequence (P14416 whole entry, looked up): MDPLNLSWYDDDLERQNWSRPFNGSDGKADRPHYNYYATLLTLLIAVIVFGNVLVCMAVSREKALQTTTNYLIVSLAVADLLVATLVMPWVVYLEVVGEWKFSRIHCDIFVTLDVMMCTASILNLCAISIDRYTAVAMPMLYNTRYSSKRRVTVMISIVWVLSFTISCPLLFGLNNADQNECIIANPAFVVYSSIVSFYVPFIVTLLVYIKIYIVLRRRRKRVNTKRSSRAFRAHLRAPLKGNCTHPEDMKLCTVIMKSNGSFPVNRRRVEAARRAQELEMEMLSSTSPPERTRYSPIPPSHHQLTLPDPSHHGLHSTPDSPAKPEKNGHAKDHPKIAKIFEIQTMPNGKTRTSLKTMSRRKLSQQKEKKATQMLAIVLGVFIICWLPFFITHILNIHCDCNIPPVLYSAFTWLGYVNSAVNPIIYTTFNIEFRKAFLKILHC
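HEK293 Trex D2 cells, tetracycline-induced, o/n 30 C 5% CO2; no-wash Ca dye, RT 30–90 min; 10-cycle baseline, 23 nl cpd added, kinetic Ca read 180 s; agonist hits = positive Ca response.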
D2 antag: antagonists of human D2 dopamine receptor. HEK293 TREx D2 cells, calcium flux, dopamine EC80. inhibition, % at 10 µM. hit rate 2% among 340,000. P14416; in the data active = inhibition above about 30%; inactive = below that, where a call was filed; note: 0% is about no effect
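Compounds are added to dye-loaded, induced HEK293 T-REx cells coupled to calcium release via D2; after a 3 min kinetic read an EC80 dopamine stimulus is given and fluorescence is recorded for 3 more min.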
D2 PAM-1: D2 dopamine receptor (human) potentiation. P14416. HEK293 T-REx D2, calcium flux, EC20 dopamine potentiation. potentiation, % at 10 µM. hit rate 0.34% among 340,000. AID 485347;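 active = potentiation over 3 SD above the plate norm, cut at about 30% in these data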; note: 0% is about no effect
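Tetracycline-induced Hek293 Trex D2 cells, force-coupled to calcium, loaded with no-wash calcium dye. Compound added with 180 s kinetic read for agonism, then EC20 dopamine and a further 180 s read for potentiation.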
D2 PAM-2: potentiates the human D2 dopamine receptor allosterically. AID 624464. DiscoveRx D2 beta-arrestin cells, luminescence, 90 min; 100% = 57 uM dopamine signal. potentiation, % (no concentration beside the values). hit rate 0.23% among 360,000; in the data active = potentiation above about 50%
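D2 cells co-treated with compound plus 50 nM dopamine (EC20) for 90 min at 37 deg C to detect potentiation. Beta-arrestin recruitment was read as enzyme-fragment luminescence after 1 h at ambient temperature. Full response was set by 57 uM dopamine.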
D2 ag-2: human D2 receptor agonism in beta-arrestin assay | hit rate 0.084% among 360,000 | P14416 | DiscoveRx PathHunter D2 beta-arrestin, luminescence, 90 min; 100% = 57 uM dopamine signal | AID 624465 | activation, % (concentration not given with the values); in the data active = activation above about 40%
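DiscoveRx PathHunter D2 beta-arrestin cells (2,100/well) attached overnight, then compound-stimulated 90 min at 37 C in HBSS/10 mM HEPES/0.1% Tween-20 buffer; beta-galactosidase complementation read by luminescence after 1 h at ambient temperature. Dopamine 57 uM final (EC100) as control.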
Starred values were filed as active, the others as inactive; u = inconclusive; x = no result shown; ! = not confirmed by another sample. Sampled rows, rich in hits. Any-hit rate of the full collection: about 2.4%.

SMILES	D2 ag-1	D2 antag	D2 PAM-1	D2 PAM-2	D2 ag-2
Cc1ccc(C2=CC(=O)C[C@H](c3ccc(Cl)cc3)C2)cc1	1	-2	8	-14	-6
Nc1ccc(/C=C/C(=O)c2cccs2)cc1	26	60*	-27	-2	1
CCCCC[n+]1ccn(C2=C([O-])c3ccccc3C(=O)/C2=N\S(=O)(=O)c2ccc(Cl)cc2)c1	-2	4	1	9	2
O=C(CN(c1ccc(Cl)c(C(F)(F)F)c1)S(=O)(=O)c1ccccc1)N1CCOCC1	1	35*	1	-8	-4
N#CCO/N=C/C(=O)Nc1ccc(F)cc1F	-1	53*	6	-3	-4
S=C(Nc1ccc(Cl)cc1)NC1CC2CCC(C1)N2Cc1ccccc1 (configuration not stated)	3	93*	-28	-24	4
CC1CCCN(CCOCCOc2ccc(Cl)cc2Br)C1 (configuration not stated)	1	83*	-23	-6	-4
O=C(COC(=O)Cn1nc(-c2ccccc2)oc1=O)Nc1ccc(F)cc1	-1	3	4	65*	7
CC(=O)Cn1c(CN2CCCCC2)nc2ccccc2c1=O	1	4	-29	-4	-4
CC1CCN(c2oc(-c3ccc(F)cc3)nc2C#N)CC1	-1	3	1	-8	3
CC(=O)c1cccc(NC(=O)C(CC(C)C)NS(=O)(=O)c2ccc3c(c2)CCN3C(C)=O)c1 (configuration not stated)	0	x	3	x	x
O=C(Nc1ncc(S(=O)(=O)c2ccc([N+](=O)[O-])cc2)s1)c1ccc2ccccc2c1	x	x	x	73*	14
CN1CCN(C2=Cc3ccccc3Sc3cc(F)c(Cl)cc32)CC1	1	74*	-26	-45	-2
CC(C)(C)c1ccc(NC(=O)CSc2nnc3scc(-c4ccccc4)n23)cc1	-2	x	-6	x	x
COc1ccccc1OCc1ccc(C(=O)NN)o1	-1	76*	-19	-16	4
c1ccc(-n2ncc3c(NC4CCCCCC4)ncnc32)cc1	0	46*	-2	-3	-3
O=C(CCn1c(=O)c2cccn2c2cccnc21)N1CCN(c2ccccc2F)CC1	0	x	1	x	x
O=C(CCN1CCc2ccccc2C1)Nc1ccccc1	0	57*	-24	-36	0
CCOC(=O)c1ccccc1NC(=O)c1cnc(N2CCOCC2)c2ccccc12	1	x	6	x	x
Cc1cc(OCCN2CCCCC2)nc2ccccc12	0	31*	-20	-39	-5
CN1CCN(C(c2ccccc2)c2ccc(Cl)cc2)CC1 (configuration not stated)	x	x	x	-28	-4
CC[C@]12CCCN3CCc4c(n(c5ccccc45)[C@](O)(C(=O)OC)C1)[C@@H]32	1	-11	14	13	-4
COc1cccc(-n2cc(CN(C)Cc3nc(Cc4ccccc4)no3)cn2)c1	11	5	7	-4	-2
Cc1cc(C(=O)COC(=O)c2ccc3c(c2)NC(=O)CS3)c(C)n1CCc1ccc(Cl)cc1	-1	63*	14	6	2
Oc1ccc(N=Cc2ccc(O)c(O)c2)cc1	0	-19	13	83*	u
SMILES	D2 ag-1	D2 antag	D2 PAM-1	D2 PAM-2	D2 ag-2
CCOc1ccc(NC(=O)CN(C)C(=O)CN2C(=O)c3ccc([N+](=O)[O-])cc3C2=O)cc1OCC	-1	-20	6	57*	6
C=CCN1C(=O)/C(=C\c2ccc(C)cc2)N=C1SCC(=O)NCCC	0	9	5	-15	-1
CN1CCN(C2CC(=O)N(c3ccc4c(c3)OCCO4)C2=O)CC1 (configuration not stated)	1	-2	-12	15	-1
O=C(COC(=O)CCNS(=O)(=O)c1ccccc1)Nc1ccc(OC(F)F)cc1	0	50*	26	0	0
CCOC(=O)c1cc(-c2ccc(F)cc2)n(CCC(=O)Nc2nc3ccc(OC)cc3s2)c1C	0	x	19	x	x
COc1ccccc1C(=O)N1CCN(Cc2nc3cc([N+](=O)[O-])ccc3n2C)CC1	0	36*	-4	-10	-4
Cc1cc2cc(CNC(=S)NCc3ccccc3)ccc2n1C	1	45*	16	-3	2
CCCCn1c(-c2ccc(OC(F)F)cc2)nc2c1c(=O)[nH]c(=O)n2CC(C)C	-2	-2	33*	0	3
NC(=O)CCC(NC(=O)c1ccc(Cl)cc1)C(=O)NCCc1ccc2c(c1)OCCO2 (configuration not stated)	0	42*	8	-11	-6
CCc1nnc(NC(=O)C(C)N2C(=O)C3C4C=CC(C4)C3C2=O)s1 (configuration not stated)	1	33*	-10	-4	-2
CC1CCN(c2nc(-c3ccccc3)cc(C(F)(F)F)n2)CC1	0	5	4	10	-1
O=C(c1cc(-c2ccccc2Cl)on1)N1CCN(C(=O)c2ccco2)CC1	0	4	-1	-18	-2
CCC(C)NS(=O)(=O)c1ccc(OCC(=O)Nc2ccc3c(c2)OCCO3)cc1 (configuration not stated)	0	6	48*	-1	-1
CNC(=S)NC1CC2CCC(C1)N2Cc1ccccc1 (configuration not stated)	1	64*	-26	-27	-2
O=C(NCc1cccc(Cl)c1)c1cccn1-c1nnc(N2CCCC2)s1	x	x	-1	x	x
CC(=O)c1cccc(NC(=O)c2ccc(CN3CCc4ccccc4C3)cc2)c1	7	19	-32	-4	-8
O=C(NCCc1ccccc1)c1ccc(CSc2nc3ccncc3n2Cc2ccc(F)cc2)cc1	1	x	-3	x	x
O=C1CC(N2CCN(c3ccccc3)CC2)C(=O)N1c1ccc2c(c1)OCCO2 (configuration not stated)	0	38*	-6	-16	-3
CCC(C)NS(=O)(=O)c1ccc(OCC(=O)NCC2CCCO2)cc1 (configuration not stated)	-2	-2	34*	-2	0
Cc1cc(=O)n2[nH]c(C)c(-c3ccccc3)c2n1	3	6	-16	-36	-4
CC1(C)C=C(c2ccc(C=O)s2)CC(C)(C)N1C=O	0	19	10	-14	2
COc1ccccc1OCCCn1c(=O)oc2ccc(C)cc21	0	-7	4	1	-2
CCCCN(CC)CCCNC(=O)c1ccc2c(c1)N(Cc1ccc(C)cc1)C(=O)c1ccccc1S2	0	x	-4	x	x
CCn1c(CCNS(=O)(=O)c2ccccc2Br)nnc1SC	1	-22	-3	-6	-1
O=C(NCC(c1ccc(F)cc1)N1CCOCC1)c1nn(-c2ccccc2)c(=O)c2ccccc12 (configuration not stated)	0	70*	-33	-2	-5
CC(C)(C)C(=O)NC(=S)NNC(=O)c1ccc(-c2ccccc2)cc1	90*	64*	-28	-34	-14
CC1CC(C)CN(CCCNC(=O)c2ccc3c(c2)NC(=O)C(N2CCCCC2)S3)C1 (configuration not stated)	1	88*	-29	-31	-4
Cc1sc2nc(CSCC(=O)N(C)CC(=O)Nc3ccc(F)cc3)[nH]c(=O)c2c1C	3	-9	7	-10	-2

Bioassay records as filed in PubChem BioAssay.
